Where “and” joins values, the source holds several entries; their conditions need not be identical. Equal values may be shown once. About 2,000 (36%) of roughly 5,500 compounds were called active. Another 18% or so got no clear call; they are omitted. Cut-off read from the data, not from the text of the source: active = normalized growth mostly below about 0.91 (no sharp cut-off); inconclusive = no clear call, values can overlap the other calls; inactive = mostly above about 0.92. The list shows a part of the results.
Assay: chemical genetic growth profiling, strain panel (AID 1159580);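 note: tested at 20 µM; growth read once vehicle control cultures reached saturation at 30 °C; 1 = growth at the plate median or of vehicle wells; lower values mean less growth of the strain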
Details: growth OD

Measured: normalized growth

O=C(O)CCCCCCCC(=O)O
inactive: S. cerevisiae deletion strains, locus YKL009W, strain mrt4, active compounds read low 0.937 | S. cerevisiae deletion strains, locus YKL068W, active compounds read low 1.01 | S. cerevisiae deletion strains, locus YKL085W, strain MDH1 (second series), active compounds read low 1 | S. cerevisiae deletion strains, locus YKL085W, strain MDH1, active compounds read low 1 | S. cerevisiae deletion strains, locus YKL160W, strain elf1, active compounds read low 1.04 | S. cerevisiae deletion strains, locus YKL190W, strain CNB1, active compounds read low 0.992 | S. cerevisiae deletion strains, locus YKR001C, strain vps1, active compounds read low 0.981 | S. cerevisiae deletion strains, locus YKR026C, strain gcn3, active compounds read low 1.01 | S. cerevisiae deletion strains, locus YKR091W, strain srl3, active compounds read low 0.996 | S. cerevisiae deletion strains, locus YLL001W, strain dnm1, active compounds read low 1.02 | S. cerevisiae deletion strains, locus YLL026W, active compounds read low 0.995 | S. cerevisiae deletion strains, locus YLL041C, strain sdh2, active compounds read low 0.993 | S. cerevisiae deletion strains, locus YLR027C, strain aat2, active compounds read low 1.01 | S. cerevisiae deletion strains, locus YLR039C, strain RIC1, active compounds read low 0.999 | S. cerevisiae deletion strains, locus YLR058C, strain SHM2, active compounds read low 0.978 | S. cerevisiae deletion strains, locus YLR102C, strain apc9, active compounds read low 0.99 | S. cerevisiae deletion strains, locus YLR113W, strain HOG1, active compounds read low 0.966 | S. cerevisiae deletion strains, locus YLR221C, strain rsa3, active compounds read low 1.01 | S. cerevisiae deletion strains, locus YLR258W, strain gsy2, active compounds read low 1.02 | S. cerevisiae deletion strains, locus YLR262C, strain YPT6 (second series), active compounds read low 0.981 | S. cerevisiae deletion strains, locus YLR262C, strain YPT6, active compounds read low 0.949 | S. cerevisiae deletion strains, locus YLR268W, strain sec22, active compounds read low 1.01 | S. cerevisiae deletion strains, locus YLR320W, strain mms22, active compounds read low 1 | S. cerevisiae deletion strains, locus YLR330W, strain CHS5, active compounds read low 0.995 | S. cerevisiae deletion strains, locus YLR342W, strain FKS1 (second series), active compounds read low 1.03 | S. cerevisiae deletion strains, locus YLR342W, strain FKS1, active compounds read low 1.01 | S. cerevisiae deletion strains, locus YLR357W, strain rsc2, active compounds read low 1.05 | S. cerevisiae deletion strains, locus YLR370C, strain arc18, active compounds read low 1.01 | S. cerevisiae deletion strains, locus YLR371W, strain rom2, active compounds read low 0.991 | S. cerevisiae deletion strains, locus YLR384C, strain iki3, active compounds read low 0.994 | S. cerevisiae deletion strains, locus YLR418C, strain cdc73, active compounds read low 1.02 | S. cerevisiae deletion strains, locus YML016C, strain PPZ1, active compounds read low 0.991 | S. cerevisiae deletion strains, locus YML032C, strain rad52, active compounds read low 0.972 | S. cerevisiae deletion strains, locus YML120C, strain ndi1, active compounds read low 1 | S. cerevisiae deletion strains, locus YML124C, strain tub3, active compounds read low 0.991 | S. cerevisiae deletion strains, locus YMR058W, strain fet3, active compounds read low 1.01 | S. cerevisiae deletion strains, locus YMR078C, strain ctf18, active compounds read low 0.983 | S. cerevisiae deletion strains, locus YMR125W, strain sto1, active compounds read low 1.03 | S. cerevisiae deletion strains, locus YMR129W, active compounds read low 1.01 | S. cerevisiae deletion strains, locus YMR205C, strain PFK2, active compounds read low 1.02 | S. cerevisiae deletion strains, locus YMR223W, strain ubp8, active compounds read low 1 | S. cerevisiae deletion strains, locus YMR231W, strain pep5, active compounds read low 1.01 | S. cerevisiae deletion strains, locus YMR263W, strain SAP30, active compounds read low 0.984 and 1.01 | S. cerevisiae deletion strains, locus YMR307W, strain GAS1, active compounds read low 1.12 | S. cerevisiae deletion strains, locus YNL067W, strain RPL9B, active compounds read low 0.996 | S. cerevisiae deletion strains, locus YNL071W, strain lat1, active compounds read low 1 | S. cerevisiae deletion strains, locus YNL128W, strain TEP1, active compounds read low 0.976 | S. cerevisiae deletion strains, locus YNL153C, strain GIM3, active compounds read low 0.986 and 1.02 | S. cerevisiae deletion strains, locus YNL175C, strain NOP13, active compounds read low 1.01 | S. cerevisiae deletion strains, locus YNL183C, strain NPR1, active compounds read low 0.945 | S. cerevisiae deletion strains, locus YNL197C, strain WHI3, active compounds read low 1.01 | S. cerevisiae deletion strains, locus YNL209W, strain ssb2, active compounds read low 1 | S. cerevisiae deletion strains, locus YNL224C, strain SQS1, active compounds read low 1 | S. cerevisiae deletion strains, locus YNL233W, strain BNI4, active compounds read low 0.994 | S. cerevisiae deletion strains, locus YNL248C, strain rpa49, active compounds read low 1.04 | S. cerevisiae deletion strains, locus YNL250W, strain rad50, active compounds read low 0.988 | S. cerevisiae deletion strains, locus YNL271C, strain bni1, active compounds read low 0.992 | S. cerevisiae deletion strains, locus YNL298W, strain CLA4, active compounds read low 0.926 | S. cerevisiae deletion strains, locus YNL307C, strain MCK1, active compounds read low 0.992 | S. cerevisiae deletion strains, locus YNL322C, strain KRE1 (second series), active compounds read low 1.04 | S. cerevisiae deletion strains, locus YNL322C, strain KRE1, active compounds read low 0.992 | S. cerevisiae deletion strains, locus YNR049C, strain mso1, active compounds read low 1.01 | S. cerevisiae deletion strains, locus YNR052C, strain pop2, active compounds read low 0.974 | S. cerevisiae deletion strains, locus YOL006C, strain TOP1, active compounds read low 1.02 | S. cerevisiae deletion strains, locus YOL012C, strain htz1 0.954 | S. cerevisiae deletion strains, locus YOL147C, strain pex11, active compounds read low 1 | S. cerevisiae deletion strains, locus YOR001W, strain rrp6, active compounds read low 1 | S. cerevisiae deletion strains, locus YOR061W, strain CKA2, active compounds read low 0.973 | S. cerevisiae deletion strains, locus YOR069W, strain VPS5, active compounds read low 0.998 | S. cerevisiae deletion strains, locus YOR070C, strain gyp1, active compounds read low 1.02 | S. cerevisiae deletion strains, locus YOR080W, strain dia2, active compounds read low 1.01 | S. cerevisiae deletion strains, locus YOR083W, strain WHI5 (second series), active compounds read low 1.02 | S. cerevisiae deletion strains, locus YOR083W, strain WHI5, active compounds read low 1 | S. cerevisiae deletion strains, locus YOR106W, strain vam3, active compounds read low 1.03 | S. cerevisiae deletion strains, locus YOR136W, strain idh2, active compounds read low 0.962 | S. cerevisiae deletion strains, locus YOR144C, strain elg1, active compounds read low 0.993 | S. cerevisiae deletion strains, locus YOR184W, strain ser1, active compounds read low 0.988 | S. cerevisiae deletion strains, locus YOR231W, strain MKK1, active compounds read low 0.973 | S. cerevisiae deletion strains, locus YOR265W, strain rbl2, active compounds read low 1.01 | S. cerevisiae deletion strains, locus YOR270C, strain vph1, active compounds read low 1.1 | S. cerevisiae deletion strains, locus YOR290C, strain snf2, active compounds read low 1.04 | S. cerevisiae deletion strains, locus YOR316C, strain cot1, active compounds read low 0.985 | S. cerevisiae deletion strains, locus YPL051W, strain arl3, active compounds read low 1.02 | S. cerevisiae deletion strains, locus YPL055C, strain LGE1, active compounds read low 0.957 | S. cerevisiae deletion strains, locus YPL078C, strain atp4, active compounds read low 1.03 | S. cerevisiae deletion strains, locus YPL106C, strain sse1, active compounds read low 0.996 | S. cerevisiae deletion strains, locus YPL240C, strain hsp82, active compounds read low 1.01 | S. cerevisiae deletion strains, locus YPL241C, strain CIN2, active compounds read low 0.997 and 1.01 | S. cerevisiae deletion strains, locus YPL256C, strain CLN2, active compounds read low 0.988 | S. cerevisiae deletion strains, locus YPR119W, strain clb2, active compounds read low 0.987 | S. cerevisiae deletion strains, locus YPR141C, strain kar3, active compounds read low 1 | S. cerevisiae deletion strains, locus YPR163C, strain tif3, active compounds read low 0.987 | S. cerevisiae deletion strains, locus YPR167C, strain met16, active compounds read low 0.99 | S. cerevisiae deletion strains, strain wtn01, active compounds read low 0.983 | S. cerevisiae strains, strain wild type, active compounds read low 0.999

Reference: PubChem BioAssay AID1159580 (chemical genetic matrix, 2015)
